From PubChem BioAssay AID463190 (Sanford-Burnham Center for Chemical Genomics, 2010) come the findings set out here.

In all, about 330,000 compounds went through this assay and about 7,300 (2.2%) were called active.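 The calls were made as follows: active = inhibition of at least 40%; inactive = the rest.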 This excerpt belongs to a sample that is enriched for actives.

This assay can be described thus: growth inhibitors of tim10-1 mutant yeast, primary screen, luminescence, uHTS (AID 463190).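 Also: mutant grown at 25 °C; 0% = DMSO wells with yeast and 100% = wells holding no yeast.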 The conditions noted are these: S. cerevisiae tim10-1 ts strain growth, BacTiter-Glo, 24 h; at 20 µM; hits give high values.
Consider `Cn1sc(=O)c2cc(S(=O)(=O)NC3CC3)ccc21`, for which the inhibition (commonly the change of the read-out against control, counted positive when it falls) is 22.8% (inactive).

As for `Cn1ncc(Br)c1C(=O)NCc1cccs1`, the inhibition was 1.74% (inactive).

On to `O=c1[nH]n(-c2ccc([N+](=O)[O-])cc2)c(=O)c2ccccc12`, for which the inhibition is -4.91% (inactive).

Turning to `COc1ccc(C(=O)N2CC3(C)CC2CC(C)(C)C3)cc1OC` (stereo not drawn), the inhibition is 19.6% (inactive).

In the case of `Cn1cc(/C=C/C(=O)N2CCCC(C(=O)c3ccc(C(F)(F)F)cc3)C2)cn1` (stereo not drawn), the inhibition was 24.9% (inactive).

For `Cc1ccccc1C(=O)NNC(=O)CN1C(=O)c2ccccc2C1=O`, the inhibition is 23.4% (inactive).

`Cc1ccc(CC(=O)Nc2ccc(OC(F)F)c(Cl)c2)cc1C`: the inhibition was 15.6% (inactive).

On to `COc1ccc(/C=C2\SC(=O)N(CCC(=O)NC3CCS(=O)(=O)C3)C2=O)cc1` (stereo not drawn), for which the inhibition was -0.597% (inactive).

With `O=C(Nc1nnc(SCc2c(Cl)cccc2Cl)s1)C1CCCO1` (stereo not drawn), the inhibition was 42.5% (active).

As to `O=C1CC(c2cccc(Cl)c2)CC(O)=C1C=Nc1ccccc1` (stereo not drawn), the inhibition is 21.6% (inactive).

On to `CCOC12CC(C)(C)CC(C)(CC3=C1C(=O)CC(C)(C)C3)C2` (stereo not drawn), for which the inhibition was 17.6% (inactive).

As to `CC(=NCc1ccco1)c1c(C(F)(F)F)[nH]n(-c2nc3ccccc3s2)c1=O`, the inhibition is 75.2% (active).

As for `CC(OC(=O)c1ccc(S(=O)(=O)N2CCOCC2)cc1)c1ccccc1` (stereo not drawn), the inhibition was 23.8% (inactive).

As to `COc1ccccc1Cn1c(C)nnc1-c1cnn(C)c1N`, the inhibition is 9.92% (inactive).

As to `COc1cc2c(cc1OC)C(C(=O)Nc1cc(C)c(OC)c(C)c1)CC(=O)N2` (stereo not drawn), the inhibition is -5.96% (inactive).

For the compound `Cc1ccc(OCC(=O)Nn2cnc3ccccc32)cc1`, the inhibition is 1.81% (inactive).

On to `O=C(Nc1ccc(Br)cn1)c1ccc([N+](=O)[O-])o1`, for which the inhibition is 66.6% (active).

In the case of `N/C(=N\OC(=O)Nc1ccc(Cl)c(Cl)c1)c1ncc(C(F)(F)F)cc1Cl`, the inhibition was 49.2% (active).

Take `COc1ccccc1C(=O)NCCn1cc(SCC(=O)NCc2ccco2)c2ccccc21`: the inhibition was 29.1% (inactive).

`Cc1nc(NC(=O)CCC(=O)O)sc1C(=O)N(C)C`: the inhibition was 3.6% (inactive).

Regarding `O=C(CCCN1C(=O)/C(=C/c2cccs2)SC1=S)Nc1ccc(O)cc1`, the inhibition was 31.7% (inactive).

Consider `O=C(c1cccc(Cl)c1)N1CCN(Cc2ccccc2)CC1`, for which the inhibition is -7.29% (inactive).

As for `Cc1ccc(-c2ccc(/C=C(\C#N)C(N)=S)o2)c([N+](=O)[O-])c1`, the inhibition was 57.3% (active).

For `CCCOc1cccc(C(=O)NCCCNC(=O)c2cccnc2)c1`, the inhibition is -5.09% (inactive).

Turning to `Cn1c(-c2sccc2OCc2cccc(C(F)(F)F)c2)n[nH]c1=S`, the inhibition was 43.5% (active).

As to `COc1cc(C(=O)Nc2nccs2)cc(OC)c1OC`, the inhibition was 43.9% (active).

Consider `Fc1ccccc1/C=N/n1c(-c2cccnc2)n[nH]c1=S`, for which the inhibition was -14.4% (inactive).

For `COc1ccc(C2=NO[C@@H]3C(=O)N(Cc4ccccc4)C(=O)[C@H]23)cc1OC`, the inhibition was 14.3% (inactive).

Regarding `Nc1ccccc1/C=N\N=C/c1ccccc1N`, the inhibition was 7.02% (inactive).

For the compound `COc1ccc(CCNC(=O)c2cnc(Cl)c(Cl)c2)cc1`, the inhibition is 17.4% (inactive).

Regarding `Cc1ccc(N=Cc2c(O)n(-c3nccs3)c(=O)c3ccccc23)c(C)c1`, the inhibition was 9.76% (inactive).

Consider `Cc1ccc(S(=O)(=O)n2nc(OC(=O)C(C)(C)C)cc2N)cc1`, for which the inhibition is 25.5% (inactive).

`O=C(NCc1ccc2c(c1)OCO2)C(=O)NCC1OCCN1S(=O)(=O)c1ccc(F)cc1` (stereo not drawn): the inhibition was -2.49% (inactive).

`CN(C(=O)CC(NC(=O)c1ccccc1)(c1ccccc1)c1ccccc1)c1ccccc1`: the inhibition was 41.7% (active).

`CC(C)Oc1ccc(Cc2n[nH]c(=S)n2Cc2ccccc2)cc1Cl`: the inhibition was -6.21% (inactive).

Take `O=C(Nc1ccc(Br)cn1)c1ccc([N+](=O)[O-])cc1Cl`: the inhibition was 7.02% (inactive).

Turning to `Cc1ccc(NNC(=O)c2c(F)cccc2Cl)cc1Cl`, the inhibition is 14% (inactive).

For `C/C(=N\N1CCN(Cc2ccc(C)cc2)CC1)c1ccco1`, the inhibition was -7.59% (inactive).

On to `OC1CN=C2Sc3ccccc3N2C1` (stereo not drawn), for which the inhibition was 10.5% (inactive).

Turning to `CCCN(c1ccc(C)cc1)c1nc(=O)c2cccnc2s1`, the inhibition is 15.2% (inactive).

Turning to `CCc1nn(CCCC(=O)NCc2ccc(C)cc2)c(=O)c2cc3occc3n12`, the inhibition is 31.1% (inactive).

Take `Nc1ccccc1SC(C[N+](=O)[O-])c1ccccc1` (stereo not drawn): the inhibition is 48.9% (active).

Take `C/C(=N/O)c1ccc(N2C(=O)C3C4C=CC(C3C2=O)C2C3C(=O)N(c5ccc(/C(C)=N/O)cc5)C(=O)C3C42)cc1` (stereo not drawn): the inhibition is 6.62% (inactive).

With `COc1cc(C(=O)OCc2cc(=O)n3ccsc3n2)ccc1OC(C)C`, the inhibition was -4.26% (inactive).

Turning to `Cc1cc2nc(-c3ccc(NC(=O)c4cccnc4)cc3)oc2cc1C`, the inhibition was 12.5% (inactive).

Consider `CCOc1ccc(NC(=O)C2CC(=O)N=C(N)S2)cc1` (stereo not drawn), for which the inhibition was 3.69% (inactive).

On to `CC(=O)Nc1ccc(/C=C/C(=O)c2ccccc2)cc1`, for which the inhibition is 51.4% (active).

As for `Cc1nn(C)c(C)c1NS(=O)(=O)c1ccc(OC(F)(F)F)cc1`, the inhibition was -1.38% (inactive).

Take `COc1ccc(OC)c(C(O)c2nc3ccccc3n2C)c1` (stereo not drawn): the inhibition was 12% (inactive).

`Cn1cnc(S(=O)(=O)Nc2ccc3c(c2)OCCO3)c1`: the inhibition is -19.7% (inactive).

In the case of `O=[N+]([O-])c1ccc2c(c1)Nc1nc3ccccc3nc1N2`, the inhibition was 60.5% (active).

`CN(C(=O)CSc1nnc(C2CC2)n1C)C1CCCc2ccccc21` (stereo not drawn): the inhibition is -15.4% (inactive).

Turning to `CNC(=O)c1[nH]cnc1C(=O)N[C@@H](CC(C)C)C(=O)OCc1ccccc1`, the inhibition is 18.1% (inactive).

For `O=S(=O)(Nc1ccc2[nH]ncc2c1)c1ccccc1Cl`, the inhibition was 6% (inactive).

As to `Cc1ccccc1OCC(=O)Nc1ccc2c(c1)ncn2C`, the inhibition is 5.78% (inactive).

Consider `COc1ccc(/C=C2\SC(=O)N(CCC(=O)NCCCn3ccnc3)C2=O)cc1`, for which the inhibition was 8.52% (inactive).

As to `O=C(Nc1cccc(F)c1)NC1CCCc2ccccc21` (stereo not drawn), the inhibition was 30.5% (inactive).

For the compound `O=C(CCc1ccccc1F)N1CCN(c2ccccc2)CC1`, the inhibition is 6.47% (inactive).

`Cc1nc(Cl)c2oc3ccccc3c2n1`: the inhibition is 0.846% (inactive).

`NS(=O)(=O)c1ccc(CCNC(=O)Nc2ccc(Cl)cc2)cc1`: the inhibition was 8.7% (inactive).

For the compound `C=CCNc1nc(Nc2ccc(Cl)cc2)nc(OC)n1`, the inhibition was 43.2% (active).

As for `O=C(COc1ccccc1Cl)N1N=C(c2cccs2)CC1c1ccco1` (stereo not drawn), the inhibition is 40.8% (active).

In the case of `O=C(CSc1cccc2cccnc12)N/N=C/c1cccnc1`, the inhibition is 51.7% (active).

As for `CC(C)NC(=O)/C(C#N)=C\c1ccc(N(C)C)c(Br)c1`, the inhibition was 53.6% (active).

For `O=C(Nc1ccncc1)c1ccccc1[N+](=O)[O-]`, the inhibition is 0.557% (inactive).

`COc1ccc(C(=O)NC(=S)NNC(=O)c2c(-c3ccccc3)noc2C)cc1`: the inhibition was 41.5% (active).

With `O=C(CN1CCN(c2ccccc2)CC1)Nc1ccc(F)cc1`, the inhibition is -0.126% (inactive).

For the compound `O=C(Nc1nc(-c2ccco2)c(-c2ccco2)s1)c1ccco1`, the inhibition is 59.7% (active).

`COc1cc(/C=C/C2=CC(C)(C)NC(=S)N2)cc(OC)c1OC`: the inhibition is 16.4% (inactive).

As to `CCOc1ccc(C(C)C)cc1S(=O)(=O)n1nc(C)cc1C`, the inhibition was 36.6% (inactive).

Consider `O=C(O)c1cc([N+](=O)[O-])c(Nc2cccc3ccccc23)c([N+](=O)[O-])c1`, for which the inhibition is 7.28% (inactive).

For the compound `Clc1ccc(-c2csc(-c3ccncc3)n2)cc1`, the inhibition was 24.5% (inactive).

In the case of `CNC(=O)c1csc(Cc2c(Cl)sc3ccc(Cl)cc23)n1`, the inhibition is 41.4% (active).

As to `Cc1cc(C)n(C(=O)CCNC(=O)c2ccccc2Cl)n1`, the inhibition is -10.3% (inactive).

For `OC1CCCN(c2ncnc3c2nnn3Cc2c(F)cccc2Cl)C1` (stereo not drawn), the inhibition is 14.9% (inactive).

In the case of `CCOc1ccc2oc(C(=O)N(CC)CC(=O)Nc3ccc(NC(C)=O)cc3)c(C)c2c1`, the inhibition was 16.8% (inactive).

For the compound `CC(CCN1CCN=C1N(C)C)c1ccccc1` (stereo not drawn), the inhibition is -14.7% (inactive).

Regarding `O=C(OCC(=O)N1CCCC1=O)c1cc(S(=O)(=O)N2CCOCC2)ccc1Cl`, the inhibition is -17.2% (inactive).

Take `CCc1cccc2c(C=C(C#N)C#N)cn(CC(=O)N3CCCCC3)c12`: the inhibition was 18% (inactive).

For `O=C(NCc1ccco1)C1(c2ccc(Cl)cc2)CCCC1`, the inhibition is 29.4% (inactive).

Take `Cc1c(C(=O)Nc2cccc(Cl)c2)cn2c(nc3ccccc32)c1C#N`: the inhibition was 10.2% (inactive).

For the compound `CCOc1ccc(S(=O)(=O)Nc2nc3cc(OC)ccc3s2)cc1`, the inhibition was -15.2% (inactive).

On to `Cc1ccc(CCNC(=O)C2CCN(S(=O)(=O)N3CCCC3)CC2)cc1`, for which the inhibition is 4.68% (inactive).

As for `O=C(CN1CCN(C2CCCCC2)CC1)Nc1ccccc1N1CCCCC1`, the inhibition was -10.4% (inactive).

For `COc1ccc(C(=O)N2CCC(C(=O)Nc3cccc(C)c3)CC2)cc1OC`, the inhibition is -7.58% (inactive).

Consider `CCCCCCC(=O)Nc1nc(C)c(-c2csc(Nc3cc(Cl)ccc3OC)n2)s1`, for which the inhibition was 3.74% (inactive).

As to `CCN(C(=O)Cc1c(C(=O)O)n(CC)c2ccccc12)c1ccccc1C`, the inhibition was 19.7% (inactive).

For the compound `Cn1c(=O)c(C(=O)Nc2ncccn2)c(O)c2ccccc21`, the inhibition is 25.2% (inactive).

On to `CCc1ccc(CN(C)C(C)C(=O)Nc2ccc(S(=O)(=O)N3CCCC3)cc2)cc1` (stereo not drawn), for which the inhibition was 24.9% (inactive).

In the case of `Cc1ccc(C(=O)NC2CCN(C(=O)Nc3ccccc3Cl)CC2)cc1`, the inhibition was -3.39% (inactive).

Regarding `COc1ccc(S(=O)(=O)c2c[nH]c(=S)[nH]c2=O)cc1Cl`, the inhibition is -8.62% (inactive).

On to `Cc1cccc(NC(=O)c2sc3nc(N4CCOCC4)c4c(c3c2N)CCCC4)c1`, for which the inhibition is 32% (inactive).

With `Cc1nc(NC(=O)c2cccc(Cl)c2)sc1-c1csc(Nc2cccc(Cl)c2)n1`, the inhibition was -8.28% (inactive).
